Screening results (PubChem)
Compounds with a hit are over-represented: about 21% of the library has one in this group of screens.
Pf growth 96h = P. falciparum growth inhibition at 96 hours; 320,000 tested, 6.9% active; P. falciparum luciferase reporter growth, 96 h; Potency, µM (top dose mostly 28.7 µM), for the others: at the top dose activity change, negative = inhibition, actives largely listed as inhibitors; further: potency means the concentration at half of the fitted maximal effect; on the % scale 0 is the no-effect control and ±100 the full control effect
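Infected RBCs, 2% Hct / 0.05% parasitemia final; luciferase-reporter P. falciparum; cpd 96 h, 37 C, 5% CO2; luciferase detection reagent; luminescence.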
CHX counter = counter-screen hit for Shiga toxin inhibitors, cycloheximide; cell reporter, cycloheximide protein synthesis inhibition counterscreen; max response, %; 300,000 tested, 12% active; AID 2314; in the data active means max response mostly above about 13%, no sharp cut-off; inactive means mostly below about 14%; further: read at 38.3 µM for the half of the compounds with a filed dose; 0% is about no effect
HCV inhibitor = blocks hepatitis C virus | Huh7.5.1 HCVcc-Cre infection, luciferase reporter, 44 h | Potency, µM (titrated, usually from 41.8 µM), without a hit: at the highest dose activity change, negative = inhibition, most hits filed as inhibitors | 340,000 tested, 3.4% active | AID 651820; further: potency means the concentration at half of the fitted maximal effect; on the % scale 0 is the no-effect control and ±100 the full control effect
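Whole-lifecycle infectious HCVcc-Cre system; cells 1,000/well, compound then virus (~0.5 moi) added 4 h after plating, 44 h culture. Luciferase read 15 sec following 15 min substrate incubation, room temp.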
AMA1-RON2 inh = inhibitors of Plasmodium falciparum AMA1-RON2 interaction; 360,000 tested, 0.2% active; AID 720542; Potency, µM (series often up to 58.2 µM), inactives show top-dose activity change, negative = inhibition, hits mostly inhibitors; AlphaScreen AMA1-biotinylated RON2 peptide binding;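 further: potency means the concentration at half of the fitted maximal effect; 0% = vehicle wells and -100% = peptide control; nearly all actives have a fitted effect of over 45% in size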
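AMA1 (3D7) with his tag at 25 nM final met compounds first, then biotinylated RON2 peptide at 25 nM; detection used donor plus acceptor beads, 10 µg/mL apiece, read by AlphaScreen after 30 min at room temperature.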
Pf growth 48h = inhibits P. falciparum growth in the first generation, 48 h; P. falciparum luciferase growth in erythrocytes, 48 h; Potency, µM (series often up to 28.7 µM), for inactives: at the highest dose activity change, negative = inhibition, hits mostly inhibitors; AID 504832; 310,000 tested, 5.9% active; further: potency means the concentration at half of the fitted maximal effect; on the % scale 0 is the no-effect control and ±100 the full control effect
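First compound was added to culture medium, then infected red cells at 0.1% parasitemia and 2% hematocrit (final). After incubation at 37 C under 5% CO2, luciferase detection reagent was dispensed and light output recorded.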
Shiga inhibitor = blocks Shiga toxin action in Vero cells; Vero cells, Shiga toxin protein synthesis inhibition reporter; inhibition, % at 38.7 µM; 290,000 tested, 9.2% active; AID 2315; in the data active means inhibition mostly above about 28%, no sharp cut-off; inactive means mostly below about 43%; further: 0% is about no effect
Starred values were filed as active, the others as inactive; ? = inconclusive; / = no result shown; + = active, no number; [ ] = dose if it differs, or a comment. Unless noted, the call rests on the fitted dose curve; in most records, active means well fitted curve in the direction sought with a large enough effect; inconclusive means small, poorly fitted or top-dose-only effect, or another doubt; inactive means no such curve, though single readings can be large; an effect the other way counts as inactive or inconclusive.

SMILES	Pf growth 96h	CHX counter	HCV inhibitor	AMA1-RON2 inh	Pf growth 48h	Shiga inhibitor
CC1CN(C(=O)c2cc([N+](=O)[O-])cc([N+](=O)[O-])c2)CC(C)O1 (stereo unspecified)	1%	42*	12%	-7%	123%	104*
CCOc1ccc(S(=O)(=O)Nc2nc3ccccc3nc2Nc2ccc(N3CCOCC3)cc2)cc1	?	13*	30%	?	11%	4
COc1ccc(OC)c(C2=NS(=O)(=O)N(C)C(C(=O)Nc3ccc(F)cc3F)=C2)c1	?	12	14µM*	-19%	?	14
CC(C)OC(=O)c1ccc(NC(=O)c2cncc(Br)c2)cc1	36%	20*	?	6%	-17%	25
CNS(=O)(=O)c1cccc(C(=O)OCC(=O)c2cc(C)n(CC3CCCO3)c2C)c1 (stereo unspecified)	383%	/	?	14%[11.6 µM]	295%	/
O=C(CNc1ccc(Br)cc1)NC(=O)NC1CCCCC1	-28%	/	25%	1%	-19%	/
COCc1nc2oc3ccccc3c(=O)c2cc1C(=O)OC	168%	12*	8%	-2%	147%	46*
CC(C)c1ccc(/C=N/N2CCCCC2)cc1	6%	31*	8%	-18%	77%	139*
COC(=O)c1ccccc1NC(=O)COc1ccccc1	21%	4	/	20%	/	15
Cc1sc2nc(SCC(=O)NCc3ccco3)n(C)c(=O)c2c1C	-1%	-1	?	2%	-6%	-9
Cc1cccc(C(=O)NCC(=O)NCCCSc2ccccc2)c1	11%	/	13%	6%	-8%	/
O=C(N/N=C1\CCCc2ccccc21)c1cccc([N+](=O)[O-])c1	13%	10	-29%	6%	/	33
Cc1ccc(NC2CC(=O)N(c3ccc(N4CCCCC4)cc3)C2=O)cc1 (stereo unspecified)	1.7µM*	1	-18%	-6%	4%	15
CCn1c(C)nc2cc(C(=O)NNS(=O)(=O)c3ccccc3F)ccc21	21%	-5	25%	-1%	7%	-13
Cc1cc(C(=O)CSc2nnc(-c3ccc(F)cc3)o2)c(C)n1CC1CCCO1 (stereo unspecified)	13µM*	10	5%	-4%	-6%	15
O=C(N/N=C/c1ccoc1)c1ccccc1Br	-7%	7	0%	-3%	1%	2
COc1ccc2oc(C(=O)NCCN3CCOCC3)c(C)c2c1OC	3%	61*	/	-1%	172%	63*
CCN(CCN1CCCC1)C(=O)c1cc(COc2ccccc2SC)on1	?	11	-22%	-18%	-19%	-5
CSc1ccccc1C(=O)Nc1ccccc1C	?	-3	25%	3%	-3%	-5
C=CCNC1=C(Cl)C(=O)c2ccccc2C1=O	16%	1	?	18µM*	2.9µM*	+
O=C(CCN1C(=O)[C@@H]2Cc3ccccc3CN2C1=O)N[C@@H](C(=O)O)c1ccccc1	39%	-1	-1%	0%	11%	-8
COc1ccc2nc(NC(=O)CN(C)S(=O)(=O)c3cccs3)sc2c1	?	23*	?	-4%	-22%	58*
O=C(NCc1ccc2[nH]c3c(c2c1)CCCC3)c1ccc(S(=O)(=O)N2CCCCC2)cc1	10µM*	-2	?	7%	?	-9
CC(=O)n1cc([C@@H]2C=C(C(=O)NCc3ccccc3)O[C@H](OCCCCO)C2)c2ccccc21	?	0	-16%	5%	?	37
CCOC(=O)c1[nH]c(C)c(C(=O)/C=C/c2ccc(C(=O)O)cc2)c1C	?	-1	-9%	0%	12µM*	2
SMILES	Pf growth 96h	CHX counter	HCV inhibitor	AMA1-RON2 inh	Pf growth 48h	Shiga inhibitor
COc1ccccc1N(CC(=O)Nc1ccc(Cc2ccncc2)cc1)S(=O)(=O)c1ccccc1	?	-3	?	-23%	8.3µM*	-5
Cc1ccccc1C(=O)N/N=C/c1ccc([N+](=O)[O-])s1	2.1µM*	-10	?	4%	/	-16
Cc1ccc(O)c(NC(=O)CSc2ccc(Cl)cc2)c1	0%	-1	-20%	0%	?	-4
Cn1nccc1C(=O)Nc1nnc(C2CC2)s1	45%	8	16%	5%	16%	35
O=C(O)CN1C(=O)C(=O)N(Cc2ccc(C(F)(F)F)cc2)C1=O	30%	-2	12%	0%	-10%[0.00184 µM]	-7
COc1ccc(CCNc2oc(COc3ccccc3Cl)nc2C#N)cc1OC	3.7µM*	7	?	-22%	8.3µM*	23
Oc1ccc(Cl)cc1-c1cc(-c2ccco2)[nH]n1	?	30*	-30%	15%	?	57*
Cc1cccc(Nc2nc(N)nc(-c3oc4ccccc4c3C)n2)c1	-152%	53*	?	-5%	?	89*
CCOc1cc(CNc2ccc3c(c2)OCCO3)cc(Br)c1OCC(N)=O	?	20*	-25%	-26%	?	29
COc1ccc(CN2CCN(C(=O)c3ccc(S(=O)(=O)N4CCCCCC4)cc3)CC2)cc1F	?	/	?	-5%	13µM*	/
O=C(OCC(=O)N1CCN(C(=O)c2ccco2)CC1)c1cc(-c2ccco2)nc2ccccc12	?	-2	26%	21µM*	53%	-11
CCNc1nc(SCC(N)=O)nc2sc3c(c12)CCN(C)C3	1µM*	2	20%	-11%	?	-4
COc1c(C)oc2cc(O)ccc2c1=O	-14%	-7	10%	1%	9%	-8
O=C(c1ccc(S(=O)(=O)N2CCCC2)cc1)N1CCN(Cc2ccc3c(c2)OCO3)CC1	/	-2	-16%	3%	?	-4
CN(CC(=O)Nc1cccc(F)c1)C(=O)c1ccc(-c2ccc(Cl)cc2)o1	1.7µM*	23*	?	-1%	1.9µM*	71*
Cc1nn(CC(=O)N(C)C2(C#N)CCCCC2)c(C)c1[N+](=O)[O-]	40%	/	1%	22%	4%	/
Cc1cc(Cl)c2oc(C(=O)N(C)C3CCOC3)c(C)c2c1 (stereo unspecified)	13%	36*	?	0%	37%	55*
CN1CCc2c(n(CC(O)CN3CCN(CCO)CC3)c3ccccc23)C1=O (stereo unspecified)	-14%	-4	18%	-5%	7%	23
COc1cc2cc(C(=O)Nc3ccccc3)c(N)nc2cc1OC	?	-3	-16%	12%	2.3µM*	-11
O=C(c1ccc(-n2cncn2)c([N+](=O)[O-])c1)N1CCN(S(=O)(=O)c2ccc(F)c(F)c2)CC1	-17%	/	10%	-9%	-6%	/
COc1ccc(OC)c(CCNC(=O)Cn2nc(C)c3c(C)n(-c4ccc(C)cc4)nc3c2=O)c1	?	0	1.1µM*	-9%	-17%	-2
CC[C@H](C)[C@H](NC(=O)[C@H](CO)NC(=O)[C@H](CC(N)=O)NC(=O)[C@H](CC(C)C)NC(=O)[C@H](Cc1ccc(O)cc1)NC(=O)[C@H](CCCCN)NC(=O)[C@H](CCCCN)NC(=O)[C@@H](NC(=O)[C@H](C)NC(=O)[C@H](CCSC)NC(=O)[C@H](CCC(N)=O)NC(=O)[C@H](CCCCN)NC(=O)[C@H](CCCNC(=N)N)NC(=O)[C@H](CC(C)C)NC(=O)[C@H](CCCNC(=N)N)NC(=O)[C@@H](NC(=O)[C@H](Cc1ccc(O)cc1)NC(=O)[C@H](CC(N)=O)NC(=O)[C@H](CC(=O)O)NC(=O)[C@@H](NC(=O)[C@H](Cc1ccccc1)NC(=O)[C@@H](NC(=O)[C@H](C)NC(=O)[C@H](CC(=O)O)NC(=O)[C@H](CO)NC(=O)[C@@H](N)Cc1cnc[nH]1)C(C)C)[C@@H](C)O)[C@@H](C)O)C(C)C)C(=O)N[C@@H](CC(C)C)C(=O)N[C@@H](CC(N)=O)C(N)=O	/	-5	/	/	/	-1
